In PubChem BioAssay (NCATS):
Values joined by “and” are separate entries in the source; they are usually repeats but may differ in a detail not shown here. Equal values may be shown once. Inconclusive results are not listed. Entries that show only a call come without a potency. Active and inactive are the calls of the source. Calls follow the shape of the dose curve; as a rule, active = well fitted curve in the direction sought with a large enough effect; inconclusive = small, poorly fitted or top-dose-only effect, or another doubt; inactive = no such curve, though single readings can be large; an effect the other way counts as inactive or inconclusive.

Assays:
[1] = qHTS for Inhibitors of Ubiquitin-specific Protease USP2a Using CHOP2 as the Reporter: K633 Counterscreen (AID 652168); also: series mostly up to about 57 µM
Summary of the method: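 Cell-free interference counterscreen without USP2a: compounds pinned into enzyme-free buffer (20 mM Tris pH 8, 2 mM beta-mercaptoethanol, 0.05% Chaps), then DiUb K48-4IQF substrate added (100 nM stock); fluorescence read kinetically, Ex 525/Em 598.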

[2] = qHTS for Inhibitors of Ubiquitin-specific Protease USP2a Using CHOP2 as the Reporter: Cytotox Assay (AID 652170); also: nearly all actives have a fitted effect of over 70% in size; also: potency is read from the fitted curve at half-maximal effect
Summary of the method: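 HCT116 human colon cancer cells, 600 per well in DMEM with 10% FBS, exposed to compounds for 72 hr at 37 deg C. ATP measured by CellTiter-Glo luminescence, normalized to DMSO cells and no-cell background.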

[3] = biological target: Ubiquitin carboxyl-terminal hydrolase 2 (Homo sapiens) (UniProt O75604); test: qHTS for Inhibitors of Ubiquitin-specific Protease USP2a Using CHOP2 as the Reporter: K484 Substrate (AID 652173);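 also: cleavage of internally quenched K48 di-ubiquitin substrate measured as rising fluorescence over time; nearly all actives have a fitted effect of over 70% in size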; also: potency is read from the fitted curve at half-maximal effect
Summary of the method: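 USP2 (dispensed at 5 nM) was pinned with compounds, then DiUb K48 internally quenched fluorescent substrate (dispensed at 100 nM) was added. The buffer was 20 mM Tris pH 8, 2 mM beta-mercaptoethanol and 0.05% CHAPS. Cleavage was read kinetically as rising fluorescence, Ex 525/Em 598.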

Chain of Ubiquitin carboxyl-terminal hydrolase 2 (Homo sapiens) (O75604 whole entry, looked up): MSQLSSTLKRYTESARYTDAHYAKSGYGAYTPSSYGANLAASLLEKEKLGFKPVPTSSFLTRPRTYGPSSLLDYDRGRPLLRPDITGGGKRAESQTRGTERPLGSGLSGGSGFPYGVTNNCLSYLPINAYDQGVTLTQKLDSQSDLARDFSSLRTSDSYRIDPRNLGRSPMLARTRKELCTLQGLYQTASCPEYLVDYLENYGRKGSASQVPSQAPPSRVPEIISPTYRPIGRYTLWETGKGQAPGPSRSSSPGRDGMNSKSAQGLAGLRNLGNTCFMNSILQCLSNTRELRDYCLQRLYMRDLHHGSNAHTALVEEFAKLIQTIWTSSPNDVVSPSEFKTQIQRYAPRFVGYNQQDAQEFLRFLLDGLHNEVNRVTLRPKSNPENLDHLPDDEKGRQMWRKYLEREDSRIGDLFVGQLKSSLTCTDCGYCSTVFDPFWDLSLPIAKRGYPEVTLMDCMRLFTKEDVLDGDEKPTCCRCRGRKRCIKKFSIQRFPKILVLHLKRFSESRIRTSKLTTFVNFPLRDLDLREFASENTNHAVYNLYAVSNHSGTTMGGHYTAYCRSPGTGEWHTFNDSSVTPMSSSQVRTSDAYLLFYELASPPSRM

| SMILES | outcome [1] | Potency [2] | Potency [3] |
| --- | --- | --- | --- |
| Cc1ccc(S(=O)(=O)Nc2cnccc2C(=O)Nc2ccc(-c3nn[nH]n3)cc2)cc1 | inactive | inactive | 8.63 µM (active) |
| COCOC1CCC(C(=O)Nc2ccc([S+](=O)([O-])Nc3nccs3)cc2)CC1 (stereo not given) | inactive | inactive | inactive |
| Cc1ccc(S(=O)(=O)Nc2cnccc2C(=O)Nc2ccc(C#N)cc2)cc1 | inactive | inactive | 21.7 µM (active) |
| O=C(Nc1nc(-c2ccc(F)cc2)cs1)c1ccncc1NS(=O)(=O)c1ccc(F)cc1 | inactive | inactive | 4.85 µM (active) |
| O=S(=O)(Nc1nccs1)c1ccc(Nc2nc(-c3ccc(Cl)c(Cl)c3)cs2)cc1 | inactive | inactive | 27.3 µM (active) |
| Cc1cc(S(=O)(=O)Nc2cnccc2C(=O)Nc2nc(-c3ccccc3)cs2)c(C)o1 | inactive | 23.5 µM (active) | 3.43 µM (active) |
| Cc1ccc(S(=O)(=O)Nc2cnccc2C(=O)Nc2nc(-c3ccccc3)cs2)cc1 | inactive | 18.7 µM (active) | 2.17 µM (active) and 1.72 µM (active) |
| N#Cc1cnc(N[S+](=O)([O-])c2ccc(Nc3nc(-c4ccccc4)cs3)cc2)s1 | inactive | inactive | inactive |
| CC(C)Cc1ccc(-c2csc(Nc3ccc(S(=O)(=O)Nc4nccs4)cc3)n2)cc1 | inactive | inactive | 5.44 µM (active) |
| CCN(CC)C(=O)C1CCC(C(=O)Nc2ccc([S+](=O)([O-])Nc3nccs3)cc2)CC1 (stereo not given) | inactive | inactive | inactive |
